Reference: PubChem BioAssay (NCATS)
Results filed as inconclusive are left out. Active and inactive are the calls of the source. Calls follow the shape of the dose curve; as a rule, active = well fitted inhibition curve with a large enough effect; inconclusive = small, poorly fitted or top-dose-only effect; inactive = flat fitted curve, though single readings scatter.

Columns and labels:
7G8 = experiment: qHTS profiling for inhibitors of Plasmodium falciparum proliferation (AID 504749); also: nearly all actives have a fitted effect of over 60% in size; also: potency is read from the fitted curve at half-maximal effect; conditions: P. falciparum in erythrocytes, SYBR Green DNA, 72 h; series mostly up to 28.7 µM
Procedure, shortened: (§1)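 Fluorescence of SYBR Green-bound parasite DNA, read at 485/535 nm, served as the growth measure. Infected erythrocytes were cultured with compound 72 h; artemisinin (0.29 uM) and DMSO wells defined the normalization range.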

ATS95 = experiment: as above; conditions: P. falciparum in erythrocytes, SYBR Green DNA, 72 h; series mostly up to 28.7 µM
Procedure, shortened: as §1

C2A = experiment: as above; conditions: P. falciparum in erythrocytes, SYBR Green DNA, 72 h; series mostly up to 28.7 µM
Procedure, shortened: as §1

CP192 = experiment: as above; conditions: P. falciparum in erythrocytes, SYBR Green DNA, 72 h; series mostly up to 28.7 µM
Procedure, shortened: as §1

CP203 = experiment: as above; conditions: P. falciparum in erythrocytes, SYBR Green DNA, 72 h; series mostly up to 28.7 µM
Procedure, shortened: as §1

CP211 = experiment: as above; conditions: P. falciparum in erythrocytes, SYBR Green DNA, 72 h; series mostly up to 28.7 µM
Procedure, shortened: as §1

CP247 = experiment: as above; conditions: P. falciparum in erythrocytes, SYBR Green DNA, 72 h; series mostly up to 28.7 µM
Procedure, shortened: as §1

CP262 = experiment: as above; conditions: P. falciparum in erythrocytes, SYBR Green DNA, 72 h; series mostly up to 28.7 µM
Procedure, shortened: as §1

CP268 = experiment: as above; conditions: P. falciparum in erythrocytes, SYBR Green DNA, 72 h; series mostly up to 28.7 µM
Procedure, shortened: as §1

CP269 = experiment: as above; conditions: P. falciparum in erythrocytes, SYBR Green DNA, 72 h; series mostly up to 28.7 µM
Procedure, shortened: as §1

CP291 = experiment: as above; conditions: P. falciparum in erythrocytes, SYBR Green DNA, 72 h; series mostly up to 28.7 µM
Procedure, shortened: as §1

CP305 = experiment: as above; conditions: P. falciparum in erythrocytes, SYBR Green DNA, 72 h; series mostly up to 28.7 µM
Procedure, shortened: as §1

ECU = experiment: as above; conditions: P. falciparum in erythrocytes, SYBR Green DNA, 72 h; series mostly up to 28.7 µM
Procedure, shortened: as §1

GB4 = experiment: as above; conditions: P. falciparum in erythrocytes, SYBR Green DNA, 72 h; series mostly up to 28.7 µM
Procedure, shortened: as §1

HB3 = experiment: as above; conditions: P. falciparum in erythrocytes, SYBR Green DNA, 72 h; series mostly up to 28.7 µM
Procedure, shortened: as §1

PAD = experiment: as above; conditions: P. falciparum in erythrocytes, SYBR Green DNA, 72 h; series mostly up to 28.7 µM
Procedure, shortened: as §1

SC27B = experiment: as above; conditions: P. falciparum in erythrocytes, SYBR Green DNA, 72 h; series mostly up to 28.7 µM
Procedure, shortened: as §1

TAB113 = experiment: as above; conditions: P. falciparum in erythrocytes, SYBR Green DNA, 72 h; series mostly up to 28.7 µM
Procedure, shortened: as §1

TAB165 = experiment: as above; conditions: P. falciparum in erythrocytes, SYBR Green DNA, 72 h; series mostly up to 28.7 µM
Procedure, shortened: as §1

[1] = target: Luciferin 4-monooxygenase (Photinus pyralis) (UniProt P08659); experiment: Biochemical firefly luciferase enzyme assay for NPC (AID 624030);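 also: purified P. pyralis luciferase at 10 nM with luciferin and ATP substrate; nearly all actives have a fitted effect of over 70% in size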
Procedure, shortened: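 Counter-screen for direct inhibition of the luciferase enzyme by approved-drug library compounds, run at 10 nM enzyme in 50 mM Tris acetate (final). Luminescence was read within 5 min of enzyme-buffer addition and normalized to PTC124 versus DMSO (0%).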

Measured: Potency

Chain of Luciferin 4-monooxygenase (Photinus pyralis) (P08659 whole entry, looked up): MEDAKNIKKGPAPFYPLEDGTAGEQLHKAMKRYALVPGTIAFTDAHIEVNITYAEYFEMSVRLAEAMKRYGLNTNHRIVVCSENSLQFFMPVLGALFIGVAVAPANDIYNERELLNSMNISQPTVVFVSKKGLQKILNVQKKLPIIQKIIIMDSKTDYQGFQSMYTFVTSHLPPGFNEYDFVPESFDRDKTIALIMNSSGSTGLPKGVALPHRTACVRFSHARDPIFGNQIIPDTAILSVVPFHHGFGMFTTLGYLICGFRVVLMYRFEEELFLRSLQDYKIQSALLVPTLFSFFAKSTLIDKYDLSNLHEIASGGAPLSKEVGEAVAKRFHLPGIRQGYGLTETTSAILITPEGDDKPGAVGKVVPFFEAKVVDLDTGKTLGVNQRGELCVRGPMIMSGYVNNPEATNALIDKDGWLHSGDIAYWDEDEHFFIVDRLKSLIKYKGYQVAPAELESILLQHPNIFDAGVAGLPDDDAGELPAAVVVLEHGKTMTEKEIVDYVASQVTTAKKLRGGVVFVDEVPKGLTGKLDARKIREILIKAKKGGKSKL

O=C1C(I)=CC(=C(c2cc(I)c(O)c(I)c2)c2ccccc2C(=O)O)C=C1I
not listed: [1]
inactive: all other assays above

C=C[C@H]1CN2CCC1C[C@H]2[C@H](O)c1ccnc2ccc(OC)cc12 (stereo partly specified)
inactive: [1]
active: 7G8 224 nM | ATS95 794 nM | C2A 1120 nM | CP192 1690 nM | CP203 1690 nM | CP211 1350 nM | CP247 1260 nM | CP262 757 nM | CP268 1510 nM | CP269 1510 nM | CP291 1200 nM | CP305 1350 nM | ECU 251 nM | GB4 301 nM | HB3 794 nM | PAD 891 nM | SC27B 1000 nM | TAB113 708 nM | TAB165 1120 nM

OCC1O[C@H](O[C@H]2C(O)C(O)C(O)O[C@@H]2CO)C(O)C(O)C1O (stereo partly specified)
inactive: all assays above

CC(=O)NC1[C@H](O)C[C@@](O)(C(=O)O)O[C@H]1[C@H](O)[C@H](O)CO (stereo partly specified)
inactive: all assays above

CC(=O)OCC(=O)[C@@]1(O)CCC2C3CCC4=CC(=O)C=CC4(C)C3C(O)C[C@]21C (stereo partly specified)
inactive: all assays above

CC(=O)NC1[C@H]([C@H](O)[C@H](O)CO)OC(C(=O)O)=C[C@H]1N=C(N)N (stereo partly specified)
inactive: all assays above

Cc1cn([C@H]2CC(F)[C@@H](CO)O2)c(=O)[nH]c1=O (stereo partly specified)
inactive: all assays above

CC1(C(=O)O)CCC2(C)CCC3(C)C(=CC(=O)C4C5(C)CCC(O)C(C)(C)C5CCC43C)C2C1 (stereo unspecified)
inactive: all assays above

COC1CC2CCC(C)[C@](O)(O2)C(=O)C(=O)N2CCCCC2C(=O)OC(C(C)CC2CCC(O)C(OC)C2)CC(=O)C(C)/C=C(/C)C(O)C(OC)C(=O)C(C)CC(C)C=CC=C/C=C\1C (stereo partly specified)
active: 7G8 1000 nM | ATS95 3550 nM | C2A 4470 nM | CP192 4780 nM | CP203 1690 nM | CP211 4260 nM | CP247 3160 nM | CP268 6010 nM | CP269 4260 nM | CP291 4780 nM | CP305 5360 nM | ECU 2000 nM | GB4 1690 nM | HB3 2510 nM | PAD 1260 nM | SC27B 2000 nM | TAB113 1410 nM | TAB165 1120 nM
inactive: [1] | CP262

OCC1OC(O)C(O)C(O)C1O (stereo unspecified)
not listed: CP269 | CP291 | GB4
inactive: all other assays above

CCCCCCCCCCCCCCCC(=O)OC[C@H](O)[C@H]1OC[C@@H](O)[C@@H]1O
inactive: all assays above

CCCCC(=O)OCC(=O)[C@]1(O)Cc2c(O)c3c(c(O)c2[C@H](OC2CC(NC(=O)C(F)(F)F)C(O)C(C)O2)C1)C(=O)c1c(OC)cccc1C3=O (stereo partly specified)
inactive: [1]
active: 7G8 1260 nM | ATS95 2000 nM | C2A 2000 nM | CP192 2390 nM | CP203 1690 nM | CP211 1690 nM | CP247 3160 nM | CP262 1900 nM | CP268 5360 nM | CP269 1690 nM | CP291 4260 nM | CP305 4780 nM | ECU 2510 nM | GB4 3790 nM | HB3 2510 nM | PAD 2240 nM | SC27B 2510 nM | TAB113 2510 nM | TAB165 2240 nM

Cc1ccccc1N1C(=O)c2cc(N)ccc2N/C1=C\F
inactive: all assays above

CCCC(=O)O[C@]1(C(=O)COC(C)=O)CC[C@H]2C3C[C@H](F)C4=CC(=O)C=CC4(C)[C@@]3(F)[C@@H](O)CC21C (stereo partly specified)
active: 7G8 11200 nM
not listed: GB4 | PAD | TAB165
inactive: all other assays above

C[C@H]1OC(OC2C(O)[C@@H](O)C(OC3C(O)[C@@H](O)C(O)O[C@@H]3CO)O[C@@H]2CO)[C@H](O)C(O)C1N[C@H]1C=C(CO)[C@@H](O)[C@H](O)C1O (stereo partly specified)
inactive: all assays above

Cc1ccc(/C=C2/C(=O)C3(C)CCC2C3(C)C)cc1 (stereo unspecified)
inactive: all assays above

C[S+](C)CC[C@H](N)C(=O)O
inactive: all assays above

OCC1O[C@H](Oc2ccc(O)cc2)C(O)C(O)C1O (stereo partly specified)
not listed: ECU
inactive: all other assays above

CC1OC(OCC2OC(Oc3c(-c4ccc(OCCO)c(OCCO)c4)oc4cc(OCCO)cc(O)c4c3=O)C(O)C(O)C2O)[C@@H](O)C(O)C1O (stereo partly specified)
inactive: all assays above

CC1(Cn2ccnn2)[C@H](C(=O)O)N2C(=O)C[C@H]2S1(=O)=O (stereo partly specified)
inactive: all assays above

C[C@H]1[C@@H](OC(=O)CCC(=O)O)OC2OC3(C)CC[C@H]4[C@H](C)CC[C@@H]1[C@@]24OO3 (stereo partly specified)
inactive: [1]
active: 7G8 1.4 nM | ATS95 5 nM | C2A 3.2 nM | CP192 9.5 nM | CP203 5.4 nM | CP211 4.8 nM | CP247 5 nM | CP262 5.4 nM | CP268 5.4 nM | CP269 4.8 nM | CP291 4.3 nM | CP305 6 nM | ECU 2.8 nM | GB4 3 nM | HB3 5 nM | PAD 5.6 nM | SC27B 5 nM | TAB113 2 nM | TAB165 1.8 nM

CN[C@H](C)CCC=C(C)C
inactive: [1]
active: 7G8 50.1 nM | ATS95 355 nM | C2A 631 nM | CP192 953 nM | CP203 601 nM | CP211 953 nM | CP247 398 nM | CP262 1070 nM | CP268 1510 nM | CP269 478 nM | CP291 953 nM | CP305 1690 nM | ECU 224 nM | GB4 135 nM | HB3 199 nM | PAD 178 nM | SC27B 355 nM | TAB113 178 nM | TAB165 251 nM

Cc1onc(-c2c(F)cccc2Cl)c1C(=O)NC1C(=O)N2C1SC(C)(C)C2C(=O)O (stereo unspecified)
not listed: CP269
inactive: all other assays above
